Shiga inhibitor = Shiga toxin inhibition; actives 9.2% (n = 290,000); inhibition, % at 38.7 µM; Vero cells, Shiga toxin protein synthesis inhibition reporter; in the data active = inhibition mostly above about 28%, no sharp cut-off; inactive = mostly below about 43%; note: 0% is about no effect
Cycloheximide cs = counter-screen for Shiga toxin inhibitors: cycloheximide protein synthesis inhibition | AID 2314 | cell reporter, cycloheximide protein synthesis inhibition counterscreen | max response, % | actives 12% (n = 300,000); in the data active = max response mostly above about 13%, no sharp cut-off; inactive = mostly below about 14%; note: read at 38.3 µM for the half of the compounds with a filed dose; 0% is about no effect
SARS PLP yeast = SARS-CoV PLP inhibition in yeast | S. cerevisiae expressing SARS-CoV PLpro, growth rescue | actives 0.19% (n = 330,000) | Potency, µM (top dose mostly 32.9 µM), without a hit: at the highest dose activity, positive = growth rescue, usual class: activators; note: potency is the fitted concentration of half-maximal effect; 0% is about no effect; nearly all actives have a fitted effect of over 55% in size
NS1 function inh = inhibitors of influenza NS1 protein function. Potency, µM (series often up to 46.1 µM), without a hit: at the highest dose activity, positive = more growth. actives 0.4% (n = 270,000). AID 2326; note: potency is the fitted concentration of half-maximal effect; actives are rising curves; nearly all actives have a fitted effect of over 50% in size
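A cell-based growth assay was used: compounds that relieve NS1-induced slow growth of budding yeast raise OD600. Assay medium was yeast nitrogen base with ammonium sulphate and -URA supplement, pH 6.0, with 2% galactose.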
The depositor's hits bear a star; ? = inconclusive; . = not tested or not shown. Sampled rows, rich in hits. Any-hit rate of the full collection: about 12%. Unless noted, calls come from the whole dose curve.

SMILES	Shiga inhibitor	Cycloheximide cs	SARS PLP yeast	NS1 function inh
O=C(Cc1ccccc1F)OCC(=O)N1CCc2ccccc21	97.4*	63.8*	-0.2%	-6.4%
Cc1ccc2c(c1)C1CN(C)CCC1N2C(=O)COc1ccc(N(C)C(=O)C(C)(C)C)cc1 (centres undefined)	-9.3	-1.0	-5.6%	.
COc1ccccc1NC(=O)c1ccc2[nH]c(C)c(C)c2c1	127.6*	39.5*	-4.9%	-3.3%
Cc1ccc(-c2cc(C(=O)N3CCN(C(=O)c4ccco4)CC3)[nH]n2)c(C)c1	7.7	-1.5	7.5%	-1.3%
CSc1ccccc1C(=O)N1CCN(c2ccc(F)cc2)CC1	-10.1	22.6	-5.5%	-9.0%
COc1ccc2oc(C(=O)Nc3ccccn3)c(C)c2c1	66.0*	56.7*	-8.2%	-51.3%
CC(=O)c1nnn(-c2ccc(F)cc2F)c1C	3.8	-0.6	0.8%	8.6%
CCCN1CCC(=O)N([C@H](CSc2ccc(C)cc2)c2ccccc2)CC1	46.1*	22.6*	0.3%	-6.4%
CN(C)c1ccc(/C=C2\CCCCC2=O)cc1	27.9	14.4*	-16.1%	-9.9%
COC(=O)CCC(=O)COc1ccccc1C#N	62.2*	26.6*	-3.2%	-2.0%
O=C(CSCC(=O)Nc1nc(-c2ccc3c(c2)OCO3)cs1)Nc1nccs1	5.9	-1.5	-0.4%	?
Clc1ccccc1/C=C/c1nc(-c2cccnc2)no1	97.9*	40.6*	0.3%	-4.2%
O=C1OC(Cc2ccccn2)C(O)=C1C1=NCCCCN1 (centres undefined)	115.8*	39.4*	-3.6%	-0.7%
COc1cc(C2NC(=O)NC(O)(C(F)(F)F)C2C(=O)c2ccc(Cl)cc2)ccc1O (centres undefined)	11.7	9.9	1.3%	1.2%
Cn1cc(C(=O)N2CCc3ccccc32)cn1	49.1*	22.5*	6.7%	3.7%
Cc1nnc(SC(C)C(=O)Nc2ccc(N3CCOCC3)cc2)n1Cc1ccccc1 (centres undefined)	.	.	0.7%	.
COc1cccc(-c2cc(C(=O)NCC3CCCO3)on2)c1 (centres undefined)	48.0*	35.5*	21.2%	-15.8%
O=C(/C=C/c1cccc(F)c1)OCC(=O)N1CCCc2ccccc21	.	.	2.5%	.
Clc1ccc(-c2ncc3ccccn23)cc1	34.0	4.1	0.4%	5.1%
COc1ccc2nc(C3CCCCC3)nc(C3CCCCC3)c2c1	.	.	3.9%	.
CCCC(=O)Nc1ccc(C(=O)n2nnc3ccccc32)cc1	20.9	-1.9	-0.9%	-36.0%
N#Cc1ccccc1OCC(=O)NC(=O)NCc1ccccc1	21.0	8.5	0.5%	.
Cc1ccc(/C=N/Nc2ccc(F)cc2F)s1	91.0*	37.4*	-2.6%	-6.1%
COC(=O)c1ccc(COc2ccc(C)cc2[N+](=O)[O-])o1	76.7*	47.8*	-2.6%	-0.8%
CC(C)(Nc1ccccc1)C(=O)c1ccccc1	2.8	-4.5	17.5%	8.0%
SMILES	Shiga inhibitor	Cycloheximide cs	SARS PLP yeast	NS1 function inh
O=C(COc1ccc(Cl)cc1)Nc1ncc([N+](=O)[O-])s1	146.5*	47.6*	0.1%	.
COCCCN1C(=O)c2ccc(C(=O)NCCc3ccccc3)cc2C1=O	94.7*	45.2*	0.1%	-1.3%
CC1Cc2cc(/C(O)=C3/C(=O)C(=O)N(Cc4ccco4)C3c3cccs3)ccc2O1 (centres undefined)	86.7*	45.8*	-0.4%	5.9%
CC(=O)N/N=C(\C)c1cccc(NC(=O)c2cccs2)c1	-1.7	1.4	-20.2%	-3.2%
COc1ccccc1CNC(=O)Cc1ccccc1	34.7*	35.2*	.	8.6%
CN1C(=O)/C(=C/c2ccc(N3CCCCCC3)o2)C(=O)NC1=S	64.3*	40.2*	-2.3%	4.8%
O=C(O)/C=C/C(=O)NCCCc1ccccc1	0.7	-2.7	-0.9%	1.3%
COc1ccc2cc(/C(C)=N/NC(=S)Nc3cc(S(=O)(=O)N4CCOCC4)ccc3N3CCOCC3)ccc2c1	43.8	20.5*	0.7%	13.8%
COc1ccc2cnn(CCOc3ccccc3)c(=O)c2c1OC	59.2	34.0*	5.2%	-63.6%
COc1cccc(-c2cc(=O)c3cc(NC(C)=O)ccc3[nH]2)c1	-3.5	16.8	2.9%	-11.0%
COCCN(C(=O)c1ccco1)c1nnc(-c2ccc(OC)c(OC)c2)s1	-3.4	-2.3	18.1%	3.3%
O=C(O)c1ccc(-c2nc3ccccc3s2)o1	78.0*	45.4*	-1.0%	1.2%
Cc1ccccc1C(=O)NC1CCN(CC(=O)Nc2ccc3c(c2)OCCO3)CC1	24.5	9.3	0.2%	.
Cc1ccc(CS(=O)(=O)Cc2ccc(C(=O)NC3CC3)o2)cc1	-5.0	-0.7	0.7%	17.9%
CC(=O)Nc1cccc(-c2cn3ccc(C)cc3n2)c1	88.5*	44.2*	-1.9%	0.7%
Nc1nonc1OCCCCOc1nonc1N	2.4	-1.4	-0.7%	.
CCOc1ccc(NC(=O)CSc2ccc(-c3ccccn3)nn2)cc1	-10.2	0.7	7.94µM*	-2.9%
CC(CC(=O)Nc1ncc([N+](=O)[O-])s1)c1ccccc1 (centres undefined)	87.3*	25.7*	-6.7%	-51.2%
O=C1CC(NNC(=O)c2ccccc2)C(=O)N1 (centres undefined)	-9.7	-1.5	-4.7%	8.8%
Cc1cccc(OC(C)C(=O)Nc2nccs2)c1 (centres undefined)	11.8	9.3	.	6.4%
C(=C\c1ccccc1)/C=N/Nc1nc2ccccc2s1	95.2*	34.0*	1.5%	8.6%
O=C(COc1ccccc1F)Nc1ccc(S(=O)(=O)N2CCCC2)cc1	.	.	0.6%	.
CCSc1ncc(/C=N/Nc2ccc(Cl)cc2)n1C	111.9*	77.4*	-33.4%	-102.4%
O=C(NC1CC1)c1cc2c(s1)-c1ccccc1OC2	104.4*	77.3*	-19.6%	-160.5%
CC1C(=O)NN=C1C(=O)N/N=C/c1ccco1 (centres undefined)	47.6*	53.3*	-2.3%	.
SMILES	Shiga inhibitor	Cycloheximide cs	SARS PLP yeast	NS1 function inh
O=C(Nc1cc(S(=O)(=O)N2CCCCC2)ccc1Oc1ccccc1)C1=COCCO1	5.1	-2.0	1.5%	12.6%
O=C1CSC(=S)N1c1cccc(O)c1	3.0	10.3	-11.3%	-77.8%
CO/C=C\C=C/c1nnn(-c2ccc(Cl)cc2)n1	70.4*	41.3*	-77.4%	-44.6%
Cc1ccc(C(=O)Nc2ncc(C)s2)o1	49.8	35.2*	-17.1%	-57.9%
CCCC(=O)NCc1cc(-c2nn(C)c(=O)c3ccccc23)ccc1OC	-13.0	-5.1	0.0%	-1.4%
Cc1ccc(NC(=S)N2CCN(S(C)(=O)=O)CC2)cc1Cl	-9.3	0.4	-5.2%	4.6%
CCOc1cc(/C=N\Nc2nc(-c3ccc(C)cc3)c(NC(C)=O)s2)ccc1O	23.5	2.0	3.5%	22.7%
O=C(Nc1ccc2c(c1)CCC2)c1ccc(Br)o1	76.0*	44.5*	-15.0%	-33.8%
O=C(Nc1ccccc1)c1ccc(Br)c(S(=O)(=O)Nc2ccccn2)c1	-2.6	-1.1	0.9%	-2.5%
Cn1cc(Br)c(C(=O)NC2CCCCCC2)n1	55.5	17.2*	11.7%	-17.6%

Screening results as filed in PubChem.
